According to PubChem BioAssay AID1159580 (chemical genetic matrix, 2015):
Several values for one entry are separate records, joined by “and”; a condition that tells them apart may be missing. Equal values may be shown once. In all, about 5,500 compounds went through this assay and about 2,000 (36%) were called active. Another 18% or so got no clear call; they are omitted. No stated cut-off is given here; in the data, active means normalized growth mostly below about 0.91 (no sharp cut-off); inconclusive means no clear call, values can overlap the other calls; inactive means mostly above about 0.92. This is one part of the list.

Assay: chemical genetic growth profiling, strain panel (AID 1159580);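 further: tested at 20 µM; growth read once vehicle control cultures reached saturation at 30 °C; 1 = growth at the plate median or of vehicle wells; lower values mean less growth of the strain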
Details: S. cerevisiae deletion strains, growth OD

Measured: normalized growth

COc1cc2occc2c2oc(=O)ccc12
active: locus YDL192W, strain arf1, active compounds read low 0.887 | locus YDR101C, strain arx1, active compounds read low 0.897 | locus YDR195W, strain ref2 1.29 [resistant] | locus YER155C, strain BEM2 (second series), active compounds read low 0.821 | locus YJL129C, strain trk1, active compounds read low 1.17 [resistant] | locus YKR001C, strain vps1, active compounds read low 0.877 | locus YLR320W, strain mms22, active compounds read low 0.857 | locus YLR357W, strain rsc2, active compounds read low 1.16 [resistant] | locus YLR371W, strain rom2, active compounds read low 0.861 | locus YML032C, strain rad52, active compounds read low 0.836 | locus YNL248C, strain rpa49, active compounds read low 0.681 | locus YOR184W, strain ser1, active compounds read low 0.836 | locus YPR163C, strain tif3, active compounds read low 0.911
inactive: locus YAL021C, strain ccr4, active compounds read low 1.01 | locus YAL026C, strain drs2, active compounds read low 0.984 | locus YAL030W, strain snc1, active compounds read low 1.01 | locus YBL061C, strain skt5, active compounds read low 0.992 | locus YBR009C, strain hhf1, active compounds read low 0.982 | locus YBR021W, strain FUR4, active compounds read low 0.965 | locus YBR023C, strain chs3, active compounds read low 1 | locus YBR171W, strain sec66, active compounds read low 1.02 | locus YBR229C, strain ROT2, active compounds read low 0.949 | locus YBR231C, strain swc5, active compounds read low 0.962 | locus YBR279W, strain paf1, active compounds read low 1.01 | locus YCL011C, strain gbp2, active compounds read low 1.01 | locus YCL016C, strain dcc1, active compounds read low 0.972 | locus YCL029C, strain bik1, active compounds read low 0.931 | locus YCL069W, strain vba3, active compounds read low 1.03 | locus YCR088W, strain abp1, active compounds read low 1.02 | locus YDL005C, strain med2, active compounds read low 1.01 | locus YDL035C, strain GPR1, active compounds read low 0.92 | locus YDL040C, strain nat1, active compounds read low 1.02 | locus YDL074C, strain BRE1, active compounds read low 0.842 | locus YDL101C, strain DUN1, active compounds read low 0.939 | locus YDL185W, strain tfp1, active compounds read low 0.936 | locus YDR001C, strain nth1, active compounds read low 1.01 | locus YDR069C, strain doa4, active compounds read low 0.98 | locus YDR137W, strain rgp1, active compounds read low 1.06 | locus YDR159W, strain sac3, active compounds read low 1.01 | locus YDR162C, strain NBP2, active compounds read low 0.873 | locus YDR297W, strain sur2, active compounds read low 0.998 | locus YDR318W, strain mcm21, active compounds read low 0.948 | locus YDR334W, strain swr1, active compounds read low 0.969 | locus YDR335W, strain msn5, active compounds read low 0.968 | locus YDR388W, active compounds read low 0.979 | locus YDR392W, strain spt3, active compounds read low 0.792 | locus YDR502C, strain sam2, active compounds read low 0.984 | locus YEL003W, strain gim4, active compounds read low 0.985 | locus YEL037C, strain rad23, active compounds read low 1 | locus YEL061C, strain CIN8 (second series), active compounds read low 1 | locus YER015W, strain faa2, active compounds read low 1 | locus YER016W, strain bim1, active compounds read low 1.02 | locus YER110C, active compounds read low 0.936 | locus YER111C, strain swi4, active compounds read low 1.02 | locus YER155C, strain BEM2, active compounds read low 0.992 | locus YER167W, strain BCK2, active compounds read low 0.967 | locus YFR010W, strain ubp6, active compounds read low 0.957 | locus YGL078C, strain dbp3, active compounds read low 1.02 | locus YGL086W, strain mad1, active compounds read low 0.964 | locus YGL167C, strain pmr1, active compounds read low 1.02 | locus YGL173C, strain kem1, active compounds read low 1.01 | locus YGL227W, strain vid30, active compounds read low 1.03 | locus YGL240W, strain doc1, active compounds read low 0.92 | locus YGL248W, strain PDE1, active compounds read low 0.964 | locus YGL253W, strain hxk2, active compounds read low 1.01 | locus YGR078C, strain PAC10, active compounds read low 0.95 | locus YGR135W, strain pre9, active compounds read low 0.99 | locus YGR252W, strain gcn5, active compounds read low 0.865 | locus YHR013C, strain ard1, active compounds read low 1.08 | locus YHR027C, strain rpn1, active compounds read low 0.998 | locus YHR030C, strain SLT2, active compounds read low 0.982 and 0.967 | locus YHR079C, strain IRE1 (second series), active compounds read low 0.984 | locus YHR079C, strain IRE1, active compounds read low 0.958 | locus YHR094C, strain hxt1, active compounds read low 0.975 | locus YHR129C, strain ARP1, active compounds read low 0.98 | locus YHR142W, strain chs7, active compounds read low 0.961 | locus YHR200W, strain rpn10, active compounds read low 0.93 | locus YIL066C, strain RNR3, active compounds read low 0.925 | locus YIL073C, strain SPO22, active compounds read low 0.944 | locus YIL125W, strain kgd1, active compounds read low 0.99 | locus YIR030C, strain dcg1, active compounds read low 0.979 | locus YJL092W, strain hpr5, active compounds read low 1.02 | locus YJL095W, strain BCK1 (second series), active compounds read low 0.998 | locus YJL095W, strain BCK1, active compounds read low 0.942 and 0.974 | locus YJL115W, strain asf1, active compounds read low 0.991 | locus YJL134W, strain LCB3, active compounds read low 0.967 | locus YJL154C, strain vps35, active compounds read low 1.02 | locus YJL164C, strain tpk1, active compounds read low 0.983 | locus YJL166W, strain qcr8, active compounds read low 1.02 | locus YJL168C, strain set2, active compounds read low 0.976 | locus YJL187C, strain SWE1 (second series), active compounds read low 0.968 | locus YJL187C, strain SWE1, active compounds read low 1.02 | locus YJR066W, strain TOR1, active compounds read low 0.917 | locus YKL009W, strain mrt4, active compounds read low 0.944 | locus YKL068W, active compounds read low 1 | locus YKL085W, strain MDH1 (second series), active compounds read low 0.991 | locus YKL085W, strain MDH1, active compounds read low 0.991 | locus YKL160W, strain elf1, active compounds read low 1.01 | locus YKL190W, strain CNB1, active compounds read low 0.985 | locus YKR026C, strain gcn3, active compounds read low 1.03 | locus YKR091W, strain srl3, active compounds read low 1.02 | locus YLL001W, strain dnm1, active compounds read low 1 | locus YLL026W, active compounds read low 1.02 | locus YLL041C, strain sdh2, active compounds read low 1 | locus YLR027C, strain aat2, active compounds read low 1.01 | locus YLR039C, strain RIC1, active compounds read low 1 | locus YLR058C, strain SHM2, active compounds read low 0.976 | locus YLR102C, strain apc9, active compounds read low 0.985 | locus YLR113W, strain HOG1, active compounds read low 1 | locus YLR221C, strain rsa3, active compounds read low 1.02 | locus YLR258W, strain gsy2, active compounds read low 1.03 | locus YLR262C, strain YPT6 (second series), active compounds read low 1.02 | locus YLR262C, strain YPT6, active compounds read low 1.06 | locus YLR268W, strain sec22, active compounds read low 0.887 | locus YLR342W, strain FKS1 (second series), active compounds read low 0.944 | locus YLR342W, strain FKS1, active compounds read low 1.02 | locus YLR370C, strain arc18, active compounds read low 1.03 | locus YLR384C, strain iki3, active compounds read low 1.01 | locus YLR418C, strain cdc73, active compounds read low 0.914 | locus YML016C, strain PPZ1, active compounds read low 0.956 | locus YML120C, strain ndi1, active compounds read low 1.04 | locus YML124C, strain tub3, active compounds read low 0.982 | locus YMR058W, strain fet3, active compounds read low 0.988 | locus YMR078C, strain ctf18, active compounds read low 0.967 | locus YMR125W, strain sto1, active compounds read low 1.02 | locus YMR129W, active compounds read low 1.04 | locus YMR205C, strain PFK2, active compounds read low 1.03 | locus YMR223W, strain ubp8, active compounds read low 0.957 | locus YMR231W, strain pep5, active compounds read low 1.01 | locus YMR307W, strain GAS1, active compounds read low 0.932 | locus YNL067W, strain RPL9B, active compounds read low 0.99 | locus YNL071W, strain lat1, active compounds read low 1 | locus YNL183C, strain NPR1, active compounds read low 0.935 | locus YNL209W, strain ssb2, active compounds read low 0.995 | locus YNL233W, strain BNI4, active compounds read low 0.942 | locus YNL250W, strain rad50, active compounds read low 0.936 | locus YNL271C, strain bni1, active compounds read low 0.97 | locus YNL298W, strain CLA4, active compounds read low 0.915 | locus YNL307C, strain MCK1, active compounds read low 0.959 | locus YNL322C, strain KRE1 (second series), active compounds read low 0.998 | locus YNL322C, strain KRE1, active compounds read low 0.99 | locus YNR049C, strain mso1, active compounds read low 1.03 | locus YNR052C, strain pop2, active compounds read low 0.988 | locus YOL012C, strain htz1 0.958 | locus YOL147C, strain pex11, active compounds read low 0.952 | locus YOR001W, strain rrp6, active compounds read low 0.985 | locus YOR061W, strain CKA2, active compounds read low 0.939 | locus YOR069W, strain VPS5, active compounds read low 0.984 | locus YOR070C, strain gyp1, active compounds read low 0.995 | locus YOR080W, strain dia2, active compounds read low 1.01 | locus YOR083W, strain WHI5, active compounds read low 0.955 | locus YOR106W, strain vam3, active compounds read low 0.987 | locus YOR136W, strain idh2, active compounds read low 0.957 | locus YOR144C, strain elg1, active compounds read low 0.95 | locus YOR231W, strain MKK1, active compounds read low 0.983 | locus YOR265W, strain rbl2, active compounds read low 0.996 | locus YOR270C, strain vph1, active compounds read low 0.934 | locus YOR290C, strain snf2, active compounds read low 0.963 | locus YOR316C, strain cot1, active compounds read low 0.99 | locus YPL051W, strain arl3, active compounds read low 0.992 | locus YPL078C, strain atp4, active compounds read low 0.987 | locus YPL106C, strain sse1, active compounds read low 0.921 | locus YPL240C, strain hsp82, active compounds read low 1.01 | locus YPL256C, strain CLN2, active compounds read low 1.03 | locus YPR119W, strain clb2, active compounds read low 0.992 | locus YPR141C, strain kar3, active compounds read low 1 | locus YPR167C, strain met16, active compounds read low 0.995 | strain wtn01, active compounds read low 0.902
